From PubChem BioAssay (NCI) come the findings set out here.

A short description of experiment [1]: NCI Yeast Anticancer Drug Screen. Data for the rad50 strain (AID 155).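 Note: 0% = growth of vehicle-only cultures of the same strain.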 The note with it: S. cerevisiae rad50 strain growth inhibition; at 50.0 µM; stronger effect = higher value. The procedure, abridged:
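Vehicle-treated cultures provide the reference for the growth inhibition reported for compound-exposed, repair-deficient yeast.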

The nature of experiment [2]: NCI Yeast Anticancer Drug Screen. Data for the mec2-1 strain (AID 157). The conditions noted are these: S. cerevisiae mec2-1 strain, at 50.0 µM, stronger effect = higher value. The gist of the method: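 mec2-1 yeast strain, carrying an alteration in DNA damage repair or cell cycle control, was exposed to compounds; growth inhibition was measured relative to vehicle-treated controls.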

The nature of experiment [3]: NCI Yeast Anticancer Drug Screen. Data for the sgs1 mgt1 strain (AID 161).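 Note: 0% = growth of cultures given vehicle only.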 The note with it: S. cerevisiae sgs1 mgt1 strain, at 50.0 µM, stronger effect = higher value. The gist of the method:
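Percent growth inhibition was derived by comparing compound-exposed mutant yeast with vehicle-exposed cultures. The strain carries alterations in DNA damage repair.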

Experiment [4] can be described thus: NCI Yeast Anticancer Drug Screen. Data for the cln2 rad14 strain (AID 165).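 Note: 0% = growth equal to vehicle treated cultures.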 The conditions noted are these: S. cerevisiae cln2 rad14 strain, at 50.0 µM, stronger effect = higher value. The gist of the method: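 Yeast carrying cln2 and rad14 alterations (cell cycle control and DNA damage repair) were exposed to compounds. Growth inhibition was measured against vehicle-treated controls.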

The nature of experiment [5]: NCI Yeast Anticancer Drug Screen. Data for the bub3 strain (AID 167). The note with it: S. cerevisiae bub3 mutant strain, at 50.0 µM, stronger effect = higher value. The procedure, abridged:
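Mutant yeast screening strain plus compound; vehicle-treated cultures serve as the 0% inhibition reference.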

Experiment [6] in a line: NCI Yeast Anticancer Drug Screen. Data for the mlh1 rad18 strain (AID 175). The note with it: S. cerevisiae mlh1 rad18 strain growth inhibition; at 50.0 µM; stronger effect = higher value. The gist of the method:
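Growth inhibition of the yeast strain was measured after compound exposure and expressed relative to vehicle-treated controls. The strain carries defined defects in DNA damage repair.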

SMILES strings stand for the structures. This is part of a sample that, as a whole, favours compounds with a hit. Of some 79,000 tested, about 15% had one in any assay. Unmarked numbers belong to inactive results. Activity calls are given as the source filed them. Cut-off read from the data, not from the text of the source: active = growth inhibition above about 70%; inactive = the rest.

For the molecule `Fc1ccc(NC(=S)Nc2ccccn2)cc1`, the growth inhibition was 4.05% in experiment [1]; -6.4% in experiment [2]; -4.25% in experiment [3]; -59.5% in experiment [4]; 6.05% in experiment [5]; 19.9% in experiment [6].

Turning to `Cc1cc(=O)c2ccccc2o1`, the growth inhibition in experiment [1] was -5.15%; in experiment [2] it was -7.75%; in experiment [3] it was -1.3%; in experiment [4], -0.1%; in experiment [5], -18.9%; in experiment [6], -13.7%.

On to `CC(=O)OCC(OC(C)=O)C1(O)CCC2C3CCC4=CC(=O)CCC4(C)C3CCC21C` (stereo unspecified), for which the growth inhibition in experiment [1] is 98.4% (active); in experiment [2] it was 99% (active); in experiment [3], 98.5% (active); in experiment [4], 97.8% (active); in experiment [5], 98.3% (active); in experiment [6] it was 98.3% (active).

On to `C/C(CC1SCCCS1)=C(/C)CC1SCCCS1`, for which the growth inhibition in experiment [1] is -34.8%; in experiment [2], -38.6%; in experiment [3] it was -23.1%; in experiment [4], -5%; in experiment [5], 2.25%; in experiment [6], -45%.

On to `CN(C=O)c1cccc(C(=O)O)c1`, for which the growth inhibition in experiment [1] is 4.05%; in experiment [2], -1.2%; in experiment [3] it was -3.95%; in experiment [4], -29.5%; in experiment [5], -2.35%; in experiment [6], 7.45%.

As to `CCOC(=O)c1c(OC)c(-c2ccccc2)c(=O)n2c3ccccc3n(C)c12`, the growth inhibition was 18.2% in experiment [1]; 9.05% in experiment [2]; -0.2% in experiment [3]; -4.1% in experiment [4]; -1.1% in experiment [5]; 9.9% in experiment [6].

Consider `CCSc1nc2ccc(CN3C(=O)c4ccccc4C3=O)cc2s1`, for which the growth inhibition was 1.3% in experiment [1]; -3.5% in experiment [2]; -4.6% in experiment [3]; 1.5% in experiment [4]; 15.8% in experiment [5]; -2.3% in experiment [6].

For `CC/C(C)=N\NC(=O)CC(=O)N/N=C(/C)CC`, the growth inhibition was -8.35% in experiment [1]; 1.45% in experiment [2]; -7% in experiment [3]; -61.6% in experiment [4]; -4% in experiment [5]; -17.1% in experiment [6].

On to `CCCCCCc1ccccn1`, for which the growth inhibition is 4.6% in experiment [1]; 9.3% in experiment [2]; 9.6% in experiment [3]; -1.6% in experiment [4]; -1.4% in experiment [5]; 17.8% in experiment [6].

Turning to `N#CCc1nc2ccccc2[nH]1`, the growth inhibition in experiment [1] is 7.95%; in experiment [2], -6.95%; in experiment [3], -9.35%; in experiment [4] it was 3.1%; in experiment [5], 6.25%; in experiment [6], 3.3%.

With `Nc1nc(N)c2ccccc2n1`, the growth inhibition was -11.3% in experiment [1]; 13.8% in experiment [2]; -5.2% in experiment [3]; -0.5% in experiment [4]; -6.9% in experiment [5]; -1.7% in experiment [6].

For `CCOC(=O)/C(=C\c1ccccc1)c1nc2ccccc2[nH]1`, the growth inhibition is -1.2% in experiment [1]; -13.2% in experiment [2]; -15.4% in experiment [3]; -15.5% in experiment [4]; -14.7% in experiment [5]; -13.6% in experiment [6].

For the molecule `O=c1c2ccccc2nc(-c2ccccc2Cl)n1NCC1(O)OCC(O)C(O)C1O` (stereo unspecified), the growth inhibition in experiment [1] is 12%; in experiment [2], 5.2%; in experiment [3] it was 16.6%; in experiment [4], -13.2%; in experiment [5], -1.2%; in experiment [6], 3.25%.

`O=C1CN(/N=C/c2ccc(-c3ccc(Cl)c(Cl)c3)o2)C(=O)N1`: the growth inhibition in experiment [1] is 28.9%; in experiment [2], 14.4%; in experiment [3], 29.1%; in experiment [4] it was 3.2%; in experiment [5], 10%; in experiment [6] it was 5.5%.

With `O=C(NC(CO)CO)c1ccc2cc(C(=O)N3CC(CCl)c4ccc([N+](=O)[O-])cc43)[nH]c2c1` (stereo unspecified), the growth inhibition in experiment [1] was 42.6%; in experiment [2] it was -35.8%; in experiment [3], -22.4%; in experiment [4], -7.95%; in experiment [5], -36.1%; in experiment [6], -72.8%.

As to `CCOC(C)(C(=O)O)c1cccc2ccccc12` (stereo unspecified), the growth inhibition in experiment [1] is -20.4%; in experiment [2], -11%; in experiment [3], -7.95%; in experiment [4], 0.4%; in experiment [5], -8.8%; in experiment [6] it was 14.8%.

In the case of `COc1ccc(N2C(=O)c3c(c4[nH]c5ccccc5c4c4ccc(C(C)(C)C)cc34)C2=O)cc1`, the growth inhibition was 5.5% in experiment [1]; -1.2% in experiment [2]; 22.6% in experiment [3]; 19.6% in experiment [4]; -10.3% in experiment [5]; -2.2% in experiment [6].

In the case of `Cc1oc2nc(N(C)C)nc(Cl)c2c1C`, the growth inhibition in experiment [1] is 7.15%; in experiment [2], 5.8%; in experiment [3] it was 8.25%; in experiment [4], 12.5%; in experiment [5], 22.1%; in experiment [6] it was -15%.

With `CC(=O)NC(C)(CO)C(=O)O` (stereo unspecified), the growth inhibition in experiment [1] is 22.6%; in experiment [2] it was 12.7%; in experiment [3] it was 19.4%; in experiment [4], 13.4%; in experiment [5], 7.35%; in experiment [6] it was 14.1%.

For the molecule `Clc1c2ncccc2cc2n[nH]nc12`, the growth inhibition in experiment [1] is 14.9%; in experiment [2] it was 21.2%; in experiment [3], 24%; in experiment [4], 6.55%; in experiment [5], 5.8%; in experiment [6] it was 17.1%.

On to `CCCc1nc(CCC)nc(CCC)n1`, for which the growth inhibition was -13.8% in experiment [1]; -5.35% in experiment [2]; -10.2% in experiment [3]; -6.5% in experiment [4]; 5.55% in experiment [5]; -14.7% in experiment [6].
